A selection: hits, their analogues and other compounds. The true share with any hit is near 7.2%.
A1 inh = inhibitors of the anti-apoptotic protein A1, read as caspase activation; MEF A1-2A-BIM cells, Caspase-Glo 3/7 luminescence, 3 h; percent of clofoctol response, vehicle zero; hit rate 0.066% among 330,000; caspase activation, % (test concentration not listed);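 active = over half of replicate activation scores above 10%, or exactly half above 10 with the replicate mean above 10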
VLA-4 inh = inhibition in a human VLA-4 binding assay. VLA-4 expressing cells, ligand binding flow cytometry. inhibition, % (about 7 µM as worked out from the volumes in the protocol). hit rate 0.2% among 330,000; in the data active = inhibition above about 50%
Target sequence (P13612 whole entry, looked up): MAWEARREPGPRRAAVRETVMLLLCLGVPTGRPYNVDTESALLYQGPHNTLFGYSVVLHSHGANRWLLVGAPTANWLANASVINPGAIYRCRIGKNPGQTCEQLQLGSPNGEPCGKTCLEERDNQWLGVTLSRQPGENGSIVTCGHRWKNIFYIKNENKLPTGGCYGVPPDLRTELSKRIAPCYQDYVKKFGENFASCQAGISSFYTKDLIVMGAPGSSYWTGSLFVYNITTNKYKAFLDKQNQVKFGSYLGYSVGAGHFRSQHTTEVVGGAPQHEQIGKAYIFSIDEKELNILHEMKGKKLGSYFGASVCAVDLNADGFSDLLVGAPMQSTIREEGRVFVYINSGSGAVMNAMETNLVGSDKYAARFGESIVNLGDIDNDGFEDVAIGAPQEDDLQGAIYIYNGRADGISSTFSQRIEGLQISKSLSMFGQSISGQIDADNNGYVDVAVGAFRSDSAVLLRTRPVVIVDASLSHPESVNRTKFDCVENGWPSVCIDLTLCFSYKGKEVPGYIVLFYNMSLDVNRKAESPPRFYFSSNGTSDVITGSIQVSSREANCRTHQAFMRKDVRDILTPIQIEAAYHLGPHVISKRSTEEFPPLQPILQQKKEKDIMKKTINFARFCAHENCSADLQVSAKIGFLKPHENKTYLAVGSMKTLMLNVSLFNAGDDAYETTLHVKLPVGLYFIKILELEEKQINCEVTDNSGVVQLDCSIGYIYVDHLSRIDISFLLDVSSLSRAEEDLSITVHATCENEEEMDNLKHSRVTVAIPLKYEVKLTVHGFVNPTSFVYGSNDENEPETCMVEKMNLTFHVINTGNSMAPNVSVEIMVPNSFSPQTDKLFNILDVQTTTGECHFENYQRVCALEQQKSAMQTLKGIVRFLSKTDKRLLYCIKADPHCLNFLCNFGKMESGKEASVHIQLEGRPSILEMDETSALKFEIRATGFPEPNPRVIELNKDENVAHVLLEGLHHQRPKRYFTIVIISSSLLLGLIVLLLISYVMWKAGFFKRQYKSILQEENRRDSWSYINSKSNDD
Efflux pump mplx = blocks antifungal efflux pumps in multiplex yeast assay | S. cerevisiae Candida pump triplex, Nile Red efflux | inhibition, % at 10 µM | hit rate 0.44% among 330,000;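 active = plate passing quality check with inhibition over a set limit, or well fluorescence over plate mean plus 4 SD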;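 note: Nile Red retained in pooled yeast measured as flow cytometry median fluorescence; higher means more Nile Red kept so more efflux inhibition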
AHR act = activates the human aryl hydrocarbon receptor. AHR-responsive luciferase reporter cells, luminescence. activation, % at 5 µM. P35869. AID 2796. hit rate 2.5% among 320,000; in the data active = activation above about 47%
SUMO Mot1 rescue = blocks SUMOylation pathway, rescuing yeast Mot1-301 growth; growth rescue, % at 18.8 µM; AID 2716; hit rate 1% among 320,000; S. cerevisiae Mot1-301 growth rescue, ATP luminescence, 38.5C; percent above DMSO median, 100 means doubled;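 active = every valid replicate shows activation above 250% relative to neutral control wells; inactive = the rest, any valid replicate at or below 250%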
ALR H2O2 inh = human ALR oxidase inhibition via reduced H2O2 | purified ALR, DTT oxidation, H2O2 HRP-luminol luminescence | inhibition, % (concentration not given with the values) | hit rate 3.8% among 290,000;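 active = mean replicate inhibition above about 79%, with every replicate also reaching it, limit read from the data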
Hits are given with their value; n = inactive; x = not tested or not shown.

SMILES | A1 inh | VLA-4 inh | Efflux pump mplx | AHR act | SUMO Mot1 rescue | ALR H2O2 inh
C=CCOn1c(=O)c(-c2ccc(Br)cc2)[n+]([O-])c2ccccc21 | n | n | n | n | n | n
Cn1c(=O)c2c(ncn2CC(=O)OCc2ccccc2)n(C)c1=O | n | n | n | n | n | n
CCOC(=O)Cc1csc(N/N=C\c2ccccc2OC)n1 | n | n | n | 51 | n | n
CCOc1ccc(-c2nnc3ccc(SCC(=O)Nc4nc5ccc(C)cc5s4)nn23)cc1 | n | n | n | 63 | n | n
CN(C)c1ccc(C(CNC(=O)c2ccccc2F)c2c[nH]c3ccccc23)cc1 (stereo not drawn) | n | n | n | n | n | n
COc1ccc(NC(=S)NC(=O)/C=C/c2ccco2)c(OC)c1 | n | n | n | 68 | n | n
NNC(=O)/C=C/c1ccc(Cl)cc1Cl | n | n | n | n | n | 98.0
O=c1[nH]c2ccc(NCc3ccc(F)cc3)cc2[nH]1 | n | n | n | n | n | 99.8
Cc1cccc(C(=O)NCc2nnc3c4ccccc4c(-c4ccccc4)nn23)c1 | n | n | n | n | n | n
O=C(CN1CCN(S(=O)(=O)c2ccc3ccccc3c2)CC1)Nc1ccc(N2CCOCC2)cc1 | n | n | n | n | n | x
COc1ccc2nc(SCC(=O)c3c(N)n(C4CC4)c(=O)[nH]c3=O)[nH]c2c1 | n | n | n | n | n | n
COc1cc(OC)cc(C(=O)Nc2ccccc2N2CCOCC2)c1 | n | n | n | 61 | n | n
Cc1ccc(/C=C2\C(=O)Nc3ccccc32)o1 | n | n | n | n | n | n
Cc1cc(=O)[nH]c(SCC(=O)c2ccc(C(C)C)cc2)n1 | n | n | n | n | n | 98
CC1CC1c1ccc(/C=C(\C#N)C(=O)Nc2ccc(Cl)cc2Cl)o1 (stereo not drawn) | n | n | n | n | n | n
CCc1cc2c(N=Nc3c(O)[nH]c4ccccc34)ncnc2s1 | n | n | n | n | n | n
COc1ccc(NC2CCCN(C(=O)CCC3=NNC(=O)CC3)C2)cc1 (stereo not drawn) | n | n | n | n | n | 87
Cc1c(C(=O)N(C)C)c2ccc(Cl)cc2n1O | n | n | n | n | n | 99
Cc1ccc2[nH]cc(CCNC(=O)Nc3ccccc3)c2c1 | n | n | n | n | n | 98
COc1ccc([N+](=O)[O-])cc1NC(=O)c1ccc(Br)s1 | n | n | n | 52 | n | n
COc1cc(NC(=O)c2ccc(Cl)cc2)c(Cl)cc1NC(=O)c1cccnc1 | n | n | n | 53 | n | n
Cc1cc(C(=O)Nc2ccccc2Cc2ccccc2)no1 | n | n | n | n | n | n
COC(=O)c1ccc(N2CCC(c3cc(-c4ccc(OC)cc4)n[nH]3)CC2)c([N+](=O)[O-])c1 | n | n | n | n | n | n
COc1cccc(/C=N/NC(N)=S)c1OCc1cccc(Cl)c1 | n | n | n | 60 | n | x
COc1ccc(S(=O)(=O)N2CCc3ccccc32)cc1C(=O)NCC(c1ccco1)N1CCCC1 (stereo not drawn) | n | n | n | n | n | n
SMILES | A1 inh | VLA-4 inh | Efflux pump mplx | AHR act | SUMO Mot1 rescue | ALR H2O2 inh
COc1ccccc1C1CC(=O)Oc2ccc(C(C)(C)C)cc21 (stereo not drawn) | x | x | n | x | x | x
COc1ccc(C2C(C(=O)NCCN(C)C)c3ccccc3C(=O)N2C)cc1OC (stereo not drawn) | n | n | n | n | n | n
O=C(NNc1nc2c(F)cccc2s1)C1=COCCO1 | n | n | n | n | x | 100
O=[N+]([O-])c1cccnc1N1CCN(c2ccc(F)cc2)CC1 | n | n | n | n | n | 98.4
O=C(O)C1Sc2[nH]c(=O)sc2C2c3ccc(O)cc3OC(=O)C12 (stereo not drawn) | n | n | n | n | n | n
COc1ccc(-c2nc(CCl)cs2)cc1OC | n | n | n | n | n | 99.0
OCCC1CN(Cc2ccc3cccc(F)c3n2)CCN1Cc1ccccc1 (stereo not drawn) | n | n | n | n | n | n
COc1cccc(OC)c1C(=O)N1CCN=C1SCc1cccnc1 | n | n | n | n | n | 99
CC1Cc2ccccc2N1C(=O)CN(C)CC(=O)Nc1cccc(F)c1 (stereo not drawn) | n | n | n | n | n | n
CC(=O)c1ccc(-n2nnnc2SCC(=O)Nc2cccc(NC(=O)c3ccco3)c2)cc1 | n | n | n | n | n | 99
COc1ccc(NC(=S)Nc2ncccc2C)cc1OC | n | n | n | n | n | 83
CC(=O)NC(CC(=O)NCCCn1ccc2ccccc21)c1ccccc1 (stereo not drawn) | n | n | n | n | n | n
COc1ccc(NC(=O)c2cc(-c3ccncc3)nc3ccccc23)c(OC)c1 | n | n | n | 56.5 | n | n
CC1CC(C)CN(CC(C)(C)NS(=O)(=O)c2ccc(Cl)cc2)C1 (stereo not drawn) | n | n | n | n | 276 | n
Cc1cc(Cl)ccc1C(=O)C1CCCN(C(=O)c2cnsn2)C1 (stereo not drawn) | n | n | n | n | n | n
O=C(O)CSc1nnc(SCc2cccc3ccccc23)s1 | n | n | n | n | n | 98
Cc1cc(C)c2c(n1)sc1c(O)cc(=O)[nH]c12 | n | n | n | n | n | n
c1ccc2c(c1)ncn2-c1ccc(-c2ccnc(-c3ccncc3)n2)cc1 | n | n | n | n | n | n
Cc1ccccc1C(=O)N1CCC(C(=O)N2CCN(S(=O)(=O)c3ccccc3F)CC2)CC1 | n | n | n | n | n | n
Cc1ccc(S(=O)(=O)NCC(=O)OCC(=O)c2ccc(Cl)s2)cc1 | n | n | n | n | 353 | x
CCn1ncc(C2=NOC(C(=O)Nc3cccc(C(C)=O)c3)C2)c1C (stereo not drawn) | n | n | n | n | n | 97
COc1ccc(/C=N/n2c(=O)[nH]c3c([nH]c4ccc(Br)cc43)c2=O)cc1CN1CCOCC1 | n | n | n | 56.3 | n | n
COc1cc(-c2nc(-c3ccccc3)c(-c3cccs3)[nH]2)cc(OC)c1O | n | n | n | n | n | 98
O=C(NNC(=S)NC(=O)c1ccc(F)cc1)c1cccnc1 | n | n | n | n | n | 98
CCOC(=O)c1sc(=S)n(CC)c1NC(=O)CC | n | n | n | n | n | n
SMILES | A1 inh | VLA-4 inh | Efflux pump mplx | AHR act | SUMO Mot1 rescue | ALR H2O2 inh
COc1cc(N/N=C/c2ccc(N(C)C)cc2)ncn1 | n | n | n | 79 | n | x
O=C(Nc1cc(Cl)ccc1N1CCOCC1)c1cccnc1Cl | n | n | n | 70 | n | n
COCCn1cc(-c2csc(N)n2)c2ccccc21 | n | n | n | n | n | n
C#CCOC(=O)c1cc(Cl)c(=O)n(Cc2ccc(Cl)cc2Cl)c1 | n | n | n | n | n | n
COc1cccc(NC(=O)CN2CCN(c3ccc(F)cc3)CC2)c1 | n | n | n | n | n | 96.6
COc1ccc(C(=O)NC2(C(F)(F)F)C(=O)Nc3c2c(=O)[nH]c(=O)n3CCc2ccc(OC)c(OC)c2)cc1 (stereo not drawn) | n | n | n | n | x | n

Screening data as filed in PubChem.
